Measured values from PubChem BioAssay (NCI).
The panel holds about 83,000 compounds, 20% with a hit somewhere; the sample as a whole holds those more often.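 In brief: 96-well plates, 48 h treatment, single concentration, percent growth endpoint.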 Unmarked numbers belong to inactive results. The source made the active and inactive calls.

These molecules were tested on MOLT-4 leukemia (assay: NCI-60 one-dose screen, 48 h (100 = growth as untreated, 0 = no growth, -100 = all killed)). Details: 10 µM unless noted.
Experimental: Growth inhibition of the MOLT-4 human tumor cell line is measured as a screen for anti-cancer activity. Cells are grown in 96 well plates and exposed to the test compound for 48 hours. Compounds are tested at a single concentration, which is 10^-5 M for most compounds. The reported endpoint is percent growth (GI% or GIPRCNT), where numbers from 0 - 100% represent growth inhibition, and numbers from -100% - 0 represent cell death. For example, a value of 40 represents 60% growth inhibition. A value of 0 means no net growth occurred over the course of the experiment. A value of -40 indicates 40% of cells at the beginning of the experiment died by the end of the experiment. A value of -100 means all cells are dead at the end of the experiment.
NCI-60 Human Tumor Cell Lines Screen was performed using the standard one-dose NCI protocol, which is described in more detail at https://dtp.cancer.gov/discovery_development/nci-60/default.htm.
Compounds with GIPRCNT values below 10 were considered active. Activity score was based on GIPRCNT using the following formula: […]
Score is 0 for GIPRCNT values of 100 or above, 50 for GIPRCNT values of 0, and 100 for GIPRCNT values of -100.

| Structure (SMILES) | growth |
| --- | --- |
| C=C1[C@@H](O)C[C@H]2C(C)(C)C[C@H](Cl)C[C@]2(C)[C@H]1C[C@H](O)[C@H]1CC(=O)NC1=O | -11.2% (active) |
| Cc1[nH]n(C(N)=S)c(=O)c1N=Nc1ccc(S(=O)(=O)Nc2ccncn2)cc1 | 106% |
| Nc1c(C(=O)c2ccccc2)sc2nc(-c3cccs3)ccc12 | 28.1% |
| CO[C@H](C(=O)N[C@@H](CCCCNC(=O)OCc1ccccc1)C(=O)OC(C)(C)C)[C@@H]1Cc2cc3cc(OC4CC(OC5CC(O)C(O)C(C)O5)C(O)C(C)O4)c(C)c(O)c3c(O)c2C(=O)[C@H]1OC1CC(OC2CC(OC3CC(C)(O)C(O)C(C)O3)C(O)C(C)O2)C(O)C(C)O1 (stereo not given in full) | -12.6% (active) |
| Cc1ccccc1N1C(c2ccccc2)=NNC12C=CC(=O)C=C2Cl (stereo not given) | 94.7% |
| Cc1ccc(-c2nc3ccc(Cl)cn3c2NC2CCCCC2)o1 | 43.4% |
| CCN(CC)CCNC(=O)c1c(C)[nH]c(/C=C2\C(=O)Nc3ccc(F)cc32)c1C | 17% |
| O=C(c1ccccc1)C(c1ccccc1)N1CCOCC1 (stereo not given) | 94.3% |
| Cc1cc(C(=O)Nc2cc(Oc3ccc4nc(NC(=O)C5CC5)cn4n3)ccc2C)n(C)n1 | 32.6% |
| O=C(Cn1ccc2ccccc21)Nc1ccc(-c2nc3ccccc3s2)cc1 | 94.5% |
| COc1cc(N2CCC(N(C)C)CC2)ccc1Nc1ncc(Cl)c(Nc2ccccc2P(C)(C)=O)n1 | 13.4% |
| Cc1ccc2oc(=O)cc(-c3cc(-c4cc5ccccc5oc4=O)nc(N)c3C#N)c2c1 | 93.9% |
| COc1ccc2c(c1)cn1c3ccc(O)cc3nc(N)c21 | 18.5% |
| Cc1ccc(-c2cc3c(SCC(=O)Nc4cc(C(F)(F)F)ccc4Cl)nccn3n2)cc1 | 5.39% (active) |
| O=C(NOCCO)c1ccc2cncn2c1Nc1ccc(I)cc1F | 85% |
| CO[C@H]1C[C@@H]2CC[C@@H](C)[C@@](O)(O2)C(=O)C(=O)N2CCCC[C@H]2C(=O)O[C@H]([C@H](C)C[C@@H]2CC[C@@H](O)[C@H](OC)C2)CC(=O)[C@H](C)/C=C(\C)[C@@H](O)[C@@H](OC)C(=O)[C@H](C)C[C@H](C)\C=C/C=C/C=C/1C | 6.08% (active) |
| O=C1CC(c2ccc3c(c2)OCO3)c2ncn(-c3ccc(Cl)cc3)c2N1 (stereo not given) | 32% |
| Cc1cc(O)c2c(c1)C1OC(=O)CCCCCN1C1=C2C(=O)c2cccc(OC3CC(O)C(O)C(C)O3)c2C1=O (stereo not given) | 63.3% |
| O=C(Cc1ccc(/C=C/C(=O)c2ncc[nH]2)cc1)Nc1ccc(Br)cc1 | 2.86% (active) |
| COc1cnc2c(c1)C(=O)c1c-2n(CCCn2ccnc2)c(=O)c2cc(Cl)ccc12 | -23.6% (active) |

| Structure (SMILES) | growth |
| --- | --- |
| COc1cc2ncnc(Nc3ccc(O)cc3)c2cc1OC | 75.3% |
| Cn1nccc1Nc1nccc(-c2ccn([C@H](CO)c3ccc(Cl)c(F)c3)c(=O)c2)n1 | 96% |
| CN1CCN(c2ccc(C(=O)Nc3n[nH]c4ccc(Cc5cc(F)cc(F)c5)cc34)c(NC3CCOCC3)c2)CC1 | -20.4% (active) |
| Nc1ccc(S(=O)(=O)O)c2cc(S(=O)(=O)O)cc(O)c12 | 101% |
| CCCCCCC1(/C=N/NC(N)=O)NC(=O)NC1=O (stereo not given) | 101% |
| Cc1cc(N(CCNc2ccnc3cc(Cl)ccc23)Cc2ccc3c(c2)OCO3)nc(N2CCCC2)n1 | -17.7% (active) |
| COc1ccc2c(CCCc3ccc(Cl)cc3Cl)c3[n+](cc2c1OC)CCc1cc2c(cc1-3)OCO2 | -9.91% (active) |
| COc1ccc(C(=O)c2cc(OC)c(OC)c(OC)c2)cc1/C=C/C(=O)c1ccc(F)cc1 | 0.641% (active) |
| CC(C)C1CCC(C)C(C2(C#N)C(N)=NC(N)=C2C#N)C1=O (stereo not given) | 96.1% |
| CC1CCC(n2cnc3c(Cl)ncnc32)O1 (stereo not given) | 113% |
| COc1ccc(C(=O)N2c3ccccc3Sc3ccccc32)c(F)c1 | 27.1% |
| CSC1=C(N)C(=O)c2[nH]cc(CO)c2C1=N | -24.3% (active) |
| Cc1csc(-c2nnc(Nc3ccc(Oc4ncccc4-c4ccnc(N)n4)cc3)c3ccccc23)c1 | 32.3% |
| CC(N)C(Cc1ccc(Cl)cc1)c1ccc(Cl)cc1 (stereo not given) | 34.9% |
| Cc1nn(-c2ccccc2)c2c1N=c1s/c(=C\c3cn(-c4ccccc4)nc3-c3ccc(Cl)cc3)c(=O)n1C(C)N2 (stereo not given) | 95.3% |
| CNC(=O)c1ccc(Nc2ncc(C(F)(F)F)c(NCc3nccnc3N(C)S(C)(=O)=O)n2)cc1 | -9.42% (active) |
| CCCCOc1nc2cc(Cl)ccc2cc1/C=C/c1cc(/C=C/c2cc3ccc(Cl)cc3nc2OCCCC)n(-c2ccccc2)n1 | 84.8% |
| COc1ccc(/C(C)=C(\c2ccc(Cl)cc2)c2ccc(OCCN3CCCCCC3)cc2)cc1 | 40.2% |
| CC(=Nc1ccccc1)C1=C(O)C(Cc2ccccc2)NC1=O (stereo not given) | 0.239% (active) |
| CN(C)C/C=C/C(=O)Nc1cc2c(Nc3ccc(F)c(Cl)c3)ncnc2cc1O[C@H]1CCOC1 | -13.5% (active) |
